Structures are written as SMILES.

The assay has as its system HepG2. As to the kind of experiment: GSK_TCMDC: Percent inhibition of human HepG2 cell line. Test compounds present at 10uM. Type of assay: functional.
In general, Inhibition refers to the drop in the measured response relative to a control, in per cent. Read a high Inhibition as a strong effect. As to `CC(=O)Nc1nc(C(=O)Nc2cccc(-c3cccc(-c4nc5ccccc5[nH]4)c3)c2)cs1`, the Inhibition is given as 31%.
The molecule `Cc1cc(N[C@@H](Cc2ccccc2)C(=O)NCc2cccs2)nc(NCC2CCCCC2)n1.O=C(O)C(F)(F)F` had an Inhibition of 0%.
With `CCCNCc1ccc(-c2ccc(CN(CC3CCCO3)C(=O)C3CC(=O)c4ccccc43)cc2)nc1.O=C(O)C(F)(F)F` (centres undefined), the Inhibition turned out to be 0%.
With `COc1ccc(NC(=O)c2ccc(Br)c(C)c2)cc1N1CCN(Cc2ccccc2)CC1.O=C(O)C(=O)O` the figure was 0%; with `Cn1cncc1C(=O)Nc1cccc(-c2cccc(-c3nc4cc(C(F)(F)F)ccc4[nH]3)c2)c1`, 38%; with `CCN(CCNC(=O)Cn1c(C)cc2cc([N+](=O)[O-])ccc21)c1cccc(C)c1`, 0%.
Regarding `O=C(Nc1cccc(-c2ccc(CN3CCCC3)cc2)c1)c1cccc(F)c1.O=C(O)C(F)(F)F`, the Inhibition turned out to be 20%.
For the molecule `O=C(O)C(F)(F)F.O=c1[nH]c2ccc(Nc3nccc(NCCc4ccccc4)n3)cc2[nH]1`, the Inhibition is given as 0%.
With `Cc1ccnc2nc(C(=O)Nc3cc(C(F)(F)F)ccc3N3CCCCC3)nn12` the figure was 7%; with `COc1cc(C(=O)Nc2cccc(-c3cn4cccc(C)c4n3)c2)cc(OC)c1OC`, 0%; with `Clc1ccc2c(NCc3ccccn3)ccnc2c1`, 0%.
For the molecule `COc1ccc2nccc([C@@H](O)CN3CCC(NCCOc4c(C)cccc4F)CC3)c2c1.O=C(O)C(=O)O`, the Inhibition came to 4%.
For the molecule `CC(C)c1ccc(CN2CCCCC(NC(=O)c3cc(-c4ccccc4Cl)cs3)C2)cc1.O=C(O)C(F)(F)F` (centres undefined), the Inhibition is on record as 8%.
`CCOC(=O)c1ccc(NC(=O)N[C@@H](Cc2ccccc2)C(=O)NC2CCN(Cc3ccc(OCCCN(C)C)cc3)C2)cc1` (some centres undefined) showed an Inhibition of 5%.
Consider `Cc1cccc2nc(-c3ccc(-c4cccc(CNCc5ccccc5)c4)cc3)[nH]c12.O=C(O)C(F)(F)F`, for which the Inhibition is given as 3%.
The molecule `COc1ccccc1-c1ccc(C(=O)NCC2CCCN(Cc3cccc(C(F)(F)F)c3)C2)s1.O=C(O)C(F)(F)F` (centres undefined) gave an Inhibition of 18%.
With `COc1cccc(C(=O)C2CC2CN(C)CC(O)c2cc(C)c(OC)cc2C)c1.O=C(O)C(F)(F)F` (centres undefined) the figure was 8%; with `O=C(N[C@H]1CCCC[C@H]1C(=O)O)c1ccccc1`, 7%; with `NC(=O)c1cc2nc(Nc3ccc(F)cc3)nc(NC3CCC3)c2[nH]1.O=CO`, 0%.
With `O=C(N[C@H]1CCN(Cc2ccc(OCCN3CCNCC3)c3ccccc23)C1)c1ccc(Cl)c(Cl)c1.O=C(O)C(F)(F)F` the figure was 53%; with `CO/C(=C\C=C\c1cc2cc(Cl)c(Cl)cc2[nH]1)C(=O)NCCCN1CCC(c2ccccc2)CC1`, 33%; with `CCC[C@@H]([C@@H](CC1CCCCC1)C(=O)N[C@H](C(=O)Nc1ccccn1)[C@H](C)CC)N(O)C=O`, 24%.
Molecule `O=C(/C=C/c1ccc(Cl)c(Cl)c1)NCCCCCN1CCC(NC(=O)Nc2cccc(Cl)c2F)CC1` registered an Inhibition of 75%.
`COc1ccc2nccc([C@@H](O)CN3CCC(NCc4ccc5c(n4)NC(=O)CS5)C(F)C3)c2c1.Cl` (some centres undefined) yielded an Inhibition of 5%.
`O=C(NCCN1CCC(c2ncc(-c3ccccc3)o2)CC1)c1ccc(NC(=O)c2ccc(Cl)cc2)cc1`: the Inhibition is 32%.
Molecule `CCn1c(C)cc(C=C2SC(=Nc3ccccc3)NC2=O)c1C` displayed an Inhibition of 27%.
In turn, `COc1ccc(Nc2nc(C)cc(NC3CCCC3)n2)cc1` registered an Inhibition of 34%.
With `N#Cc1ccc(N2CCN(Cc3cccc(-c4ccc(-c5nc6cc(C(F)(F)F)ccc6[nH]5)s4)c3)CC2)nc1.O=C(O)C(F)(F)F` the figure was 31%; with `CCn1cnc2c(N3CCCS3(=O)=O)cc(C(=O)N[C@@H](Cc3ccccc3)[C@H](O)CNC(C)(C)c3cccc(C(F)(F)F)c3)cc21`, 9%; with `Cc1cccc2nc(-c3ccc(-c4cccc(CN5CCN(CC6CCCN(C)C6)CC5)c4)s3)[nH]c12.O=C(O)C(F)(F)F` (centres undefined), 47%.
As to `Cc1cc(N[C@@H](CC(C)C)C(=O)NC2CCCC2)nc(NCC2CCCCC2)n1.O=C(O)C(F)(F)F`, the Inhibition was determined as 8%.
With `CNCCNCc1ccc(-c2cccc(-c3nc4cc(C(F)(F)F)ccc4[nH]3)c2)cc1.O=C(O)C(F)(F)F` the figure was 27%.
For the molecule `COc1ccc(N2CCc3c(-c4cccc5cnccc45)cc(C)nc32)c(C)c1`, the Inhibition is 20%.
Consider `CN1CCN(CCCN(Cc2csc(-c3ccc(CNCc4ccccc4)cc3)n2)S(=O)(=O)c2cccc3cccnc23)CC1.O=C(O)C(F)(F)F`, for which the Inhibition was 5%.
The molecule `Cc1cc(-c2cccc(CNCc3ccccc3)c2)ccc1S(=O)(=O)NCCN1CCCC1.O=C(O)C(F)(F)F` displayed an Inhibition of 40%.
In turn, `NS(=O)(=O)NCCCN1CCN(c2ccccc2)CC1` yielded an Inhibition of 2%.
The molecule `NC(=O)c1sc(-n2cnc3ccccc32)cc1OCc1ccccc1[N+](=O)[O-]` had an Inhibition of 10%.
The molecule `COc1ccc(CCNCCCCCCNCCc2ccccc2Cl)cc1OC.Cl` showed an Inhibition of 13%.
`COc1cccc(Nc2nc(C)cc(NC3CCN(Cc4ccccc4)CC3)n2)c1` gave an Inhibition of 15%.

For the origin of these results see ChEMBL document CHEMBL1157539, “Thousands of chemical starting points for antimalarial lead identification” (Nature, 2010).
